{"source": "paper PMC5540273", "about": "(PLoS ONE, 2017);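 further: KINOMEscan kinase panel screen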", "data": [{"tested_on": "CAMKK2", "details": "concentration: 1 μM, replicates: in singlicate; n = 1", "units": {"%Inh": "%"}, "values": [{"smiles": "Nc1nc(-c2nccs2)c(-c2ccnc3ccccc23)s1", "note": "[GW693542]", "%Inh": 0}, {"smiles": "CC1=C(C(=O)Nc2cc3cn[nH]c3cc2F)C(c2ccc(C(F)(F)F)cc2)CC(=O)N1", "note": "(centres unmarked) [GSK429286]", "%Inh": 14}, {"smiles": "Cc1cccc(-c2nc(Nc3ccc4[nH]ncc4c3)c3ccccc3n2)n1", "note": "[GW857175]", "%Inh": 0}, {"smiles": "Cc1cc(NCC(c2ccccc2)c2ccccc2)nc(NCc2ccc(C(F)(F)F)cc2)n1", "note": "[GW497681]", "%Inh": 23}, {"smiles": "COC(=O)c1c(-c2ccccc2)c2cc(OC)ccc2c(=O)n1Cc1ccccc1", "%Inh": 17}, {"smiles": "Cn1ccc2ncnc(Oc3ccc(Nc4nc5ccccc5[nH]4)cc3)c21", "%Inh": 22}, {"smiles": "COc1cc(Nc2nccc(N3CCC(NC(=O)Nc4cc(C)ccc4C)C3)n2)cc(OC)c1OC", "note": "(centres unmarked) [GSK1379762]", "%Inh": 0}, {"smiles": "O=C(Nc1ccccc1)Nc1cccc(Oc2ccc3nccn3n2)c1", "%Inh": 0}, {"smiles": "Cl.O=C(Nc1cccc(-c2nn3ncccc3c2-c2ccnc(Nc3cccnc3)n2)c1)c1c(F)cccc1F", "note": "[GSK312879]", "%Inh": 0}, {"smiles": "CCn1c(-c2ccccn2)nc2cnccc21", "note": "[SB-736398]", "%Inh": 0}, {"smiles": "CC(C)(C)c1ccc(C(=O)Nc2cn3cc(Cl)ccc3n2)cc1", "%Inh": 14}, {"smiles": "Cl.NC(=O)c1cccc(Nc2nccc(Nc3ccc(Oc4cccc(Cl)c4)c(Cl)c3)n2)c1", "note": "[GW659008]", "%Inh": 0}, {"smiles": "Cc1ccccc1-n1cnc2c(N)ncnc21", "note": "[SKF-97510]", "%Inh": 8}, {"smiles": "COc1ccc2nc(-c3cccc(C)n3)nc(Nc3ccncc3)c2c1", "note": "[GSK204919]", "%Inh": 0}]}]}
